HTT aggregate – reduces HttQ103-GFP aggregates in PC12 cells. PC12 HttQ103-GFP aggregates, Acumen cytometry, 40 h. Potency, µM (doses to about 46.1 µM), for inactives: at the highest dose activity change, negative = inhibition, actives largely listed as inhibitors. 1.1% of 220,000 active. AID 1688; further: potency means the concentration at half of the fitted maximal effect; on the % scale 0 is the no-effect control and ±100 the full control effect; nearly all actives have a fitted effect of over 60% in size
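Ecdysone-promoter PC12 model expressing HTT exon 1 Q103 fused to GFP, induced by tebufenozide at 100 nM final. Compounds titrated; aggregates sized 1–25 µm scored on a 488 nm laser cytometer.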
NPSR antag – blocks cAMP signaling of the human neuropeptide S receptor. Q6W5P4. CHO-NPSR cells, cAMP TR-FRET, antagonist mode. Potency, µM (top dose mostly 38.3 µM), inactives show at the highest dose activity change, negative = inhibition, hits mostly inhibitors. 1% of 220,000 active. AID 1461; further: potency means the concentration at half of the fitted maximal effect; on the % scale 0 is the no-effect control and ±100 the full control effect; nearly all actives have a fitted effect of over 50% in size
Target sequence (Q6W5P4 whole entry, looked up): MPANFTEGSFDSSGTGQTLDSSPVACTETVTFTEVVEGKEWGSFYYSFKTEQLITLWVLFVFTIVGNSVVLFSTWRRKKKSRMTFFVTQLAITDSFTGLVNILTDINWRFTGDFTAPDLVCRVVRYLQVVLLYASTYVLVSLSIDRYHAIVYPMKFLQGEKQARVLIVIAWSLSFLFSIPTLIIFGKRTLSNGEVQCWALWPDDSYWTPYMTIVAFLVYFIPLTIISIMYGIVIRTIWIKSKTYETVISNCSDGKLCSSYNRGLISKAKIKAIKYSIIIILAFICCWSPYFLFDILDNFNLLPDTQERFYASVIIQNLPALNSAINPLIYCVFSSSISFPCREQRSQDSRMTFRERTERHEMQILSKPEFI
IMPase inh – membrane-permeable compound that blocks inositol monophosphatase; inhibition (IP1 accumulation), % at 46.1 µM; CHO-M1 cells, IP1 accumulation, HTRF TR-FRET ratio; 120,000 tested, under 10 active; active means well fitted curve in the direction sought with a large enough effect in the signal ratio, not every such curve was filed as active; inconclusive means small, poorly fitted or top-dose-only effect, or a change in a side signal; inactive means no such curve, though single readings can be large or run the other way; the % refers to the signal ratio;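 further: cells stimulated with carbachol in lithium chloride buffer; plate controls were DMSO basal wells for no effect and reference inhibitor wells for full effect; higher means more IMPase inhibition seen as more IP1 and lower FRET ratio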
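The IP-One HTRF competitive assay in carbachol-stimulated CHO-M1 cells quantifies cellular IP1. Compounds spanned up to 46 uM final, and activity is expressed as AC50 from concentration-response fits of the ratio and donor data.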
LMNA splice mod – changes lamin A minigene splicing in HeLa cells; HeLa LMNA splicing GFP/RFP minigene ratio, 48 h; Potency, µM (titrated, usually from 46.1 µM), inactives show at the top dose ratio change, negative = inhibition, usual class: inhibitors; 0.01% of 200,000 active; AID 1487; active means well fitted inhibition curve with a large enough effect in the signal ratio, with a control signal flat, not every such curve was filed as active; inconclusive means small, poorly fitted or top-dose-only effect, or effect the other way, or a change in a side signal; the % refers to the signal ratio; further: potency means the concentration at half of the fitted maximal effect; on the % scale 0 is the no-effect control and ±100 the full control effect
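S3 HeLa cells stably expressing lamin A-EGFP splicing minigene plus DsRed2, 600 cells/well, 48 h compound exposure at 37C. Laser-scanning cytometry; analysed as GFP (500-530 nm)/RFP (575-640 nm) total intensity ratio; 0.5% DMSO vehicle.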
IMPase Li inh – cell-permeable IMPase inhibitors with lithium potentiation | CHO-M1 cells, IP1 TR-FRET (IP-One), carbachol + lithium | Potency, µM (highest dose often 59.4 µM), for inactives: at the highest dose activity, negative = IMPase inhibition, hits mostly inhibitors | 0.35% of 210,000 active | AID 1457;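 further: IP1 builds up when IMPase is blocked and the TR-FRET signal falls; potency means the concentration at half of the fitted maximal effect; plate controls were basal vehicle for no effect and high inhibitor control for full effect; nearly all actives have a fitted effect of over 50% in size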
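Readout is a homogeneous TR-FRET IP1 immunoassay (Ex 320, Em 665 and 620), where raised cytosolic IP1 lowers signal. Cells were CHO-M1 treated 30 min at 37C with test compounds plus a little lithium; AC50 values came from Hill-equation fitting.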
HTT cytoprotect – cytoprotection in Huntington HTT-Q103 PC12 cell model | PC12 HTT-Q103 induced, cytoprotection, ATP luminescence, 40 h | Potency, µM (doses to about 56.4 µM), without a hit: cytoprotection (ATP increase), most hits filed as activators | 0.14% of 230,000 active | AID 1471; further: potency means the concentration at half of the fitted maximal effect; % of control where 0% means no effect; nearly all actives have a fitted effect of over 45% in size
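PC12 cells with ecdysone-inducible HTT exon 1 Q103-GFP, induced with 100 nM tebufenozide and co-treated with library compounds in a dose series (1536-well, 1500 cells/well). Cytoprotection read as ATP content by ATPlite luminescence.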
Starred values were filed as active, the others as inactive; [ ] = another dose, or the depositor's remark. Shown are actives, neighbours in structure and some others; about 1.6% of the full set was active somewhere. Unless noted, the call rests on the fitted dose curve; in most records, active means well fitted curve in the direction sought with a large enough effect; inconclusive means small, poorly fitted or top-dose-only effect, or another doubt; inactive means no such curve, though single readings can be large; an effect the other way counts as inactive or inconclusive.

Results for N#Cc1nc(-c2ccc(OCc3ccc(Cl)cc3)cc2)oc1NCc1cccnc1 ?
HTT aggregate: -4%; NPSR antag: -14%[46.1 µM]; IMPase inh: -6; LMNA splice mod: 19%; IMPase Li inh: 9%[38.3 µM]; HTT cytoprotect: -40%

How did CN(C)C(=O)c1ccc(NC(=O)c2cncc(Br)c2)cc1 do in these assays?
HTT aggregate: 16µM*; NPSR antag: 2%[46.1 µM]; IMPase inh: 3; LMNA splice mod: 1%; IMPase Li inh: 4%; HTT cytoprotect: 20%[10 µM]

What do the screens show for `O=C(N/N=C/c1ccccc1O)c1cccc(C(F)(F)F)c1`?
HTT aggregate: 2.5µM*; NPSR antag: 4%; LMNA splice mod: inconclusive; IMPase Li inh: -5%

Results for CCOC(=O)C1=C(C)n2c(s/c(=C/c3cccc([N+](=O)[O-])c3)c2=O)=NC1c1ccc(O)c(OC)c1 (stereo not given) ?
HTT aggregate: inconclusive; NPSR antag: 7.9µM*; IMPase inh: 2; LMNA splice mod: -14%; IMPase Li inh: 29%[38.3 µM]; HTT cytoprotect: -101%

How did Cc1ccc(C(C)C)c(OCc2ccc(C(=O)N/N=C/c3ccc(O)c(O)c3)cc2)c1 do in these assays?
HTT aggregate: 9%; NPSR antag: -36%; LMNA splice mod: inconclusive; IMPase Li inh: -7%

Results for Nc1ccc(-c2nc3ccc([N+](=O)[O-])cc3[nH]2)cc1 ?
HTT aggregate: 4%; NPSR antag: -1%; LMNA splice mod: -14%; IMPase Li inh: -4%; HTT cytoprotect: -53%[10 µM]

How did O=C(c1cnccn1)N1CCC2(CCCN(c3ccncc3)C2)CC1 do in these assays?
IMPase Li inh: 19%; HTT cytoprotect: 23%

How did COc1cc(CNC2CCCCC2OC)cc(OC)c1OC (stereo not given) do in these assays?
HTT aggregate: -2%; NPSR antag: 10%; LMNA splice mod: -3%; IMPase Li inh: 1%; HTT cytoprotect: 9%[10 µM]

Results for CC(NC(=O)C(=O)Nc1c2c(nn1-c1ccccc1)CSC2)c1ccccc1 (stereo not given) ?
LMNA splice mod: -5%[46 µM]

Results for CC1=C/C(=N\NC(=S)Nc2cccnc2)CC(C)(C)C1 ?
HTT aggregate: inconclusive; NPSR antag: 1.3µM*; LMNA splice mod: inconclusive; IMPase Li inh: 8%; HTT cytoprotect: -56%[10 µM]

What do the screens show for `O=S(c1ccc2ccccc2c1)c1cnns1` (stereo not given)?
HTT aggregate: 18µM*; NPSR antag: 10µM*; IMPase inh: 14; LMNA splice mod: inconclusive; IMPase Li inh: -5%[38.3 µM]; HTT cytoprotect: -88%

Results for CN(C(=O)c1ccccc1C(=O)O)C1CC(C)(C)NC(C)(C)C1 ?
HTT cytoprotect: 18%

How did c1ccc(-c2csc3nnc(SCc4ccc5c(c4)OCO5)n23)cc1 do in these assays?
HTT aggregate: 10µM*; NPSR antag: -20%[46.1 µM]; IMPase inh: inconclusive; LMNA splice mod: -16%; IMPase Li inh: 48%[38.3 µM]; HTT cytoprotect: -2%[10 µM]

How did COCc1cc(N2CCCCC2)nc(-c2ccccc2)n1 do in these assays?
HTT aggregate: -4%; NPSR antag: -23%; LMNA splice mod: 15%[9.22 µM]; IMPase Li inh: 16%; HTT cytoprotect: -28%

Results for CCC(=O)N1CCN(c2ccc(NC(=O)c3ccc([N+](=O)[O-])o3)cc2)CC1 ?
HTT aggregate: -5%[9.22 µM]; NPSR antag: -56%; IMPase Li inh: 15%; HTT cytoprotect: 9%[10 µM]

What do the screens show for `O=C(NC(NC(=S)Nc1c(Cl)cccc1Cl)C(Cl)(Cl)Cl)OCc1ccccc1` (stereo not given)?
HTT aggregate: 22µM*; NPSR antag: -40%; LMNA splice mod: inconclusive; IMPase Li inh: 15%; HTT cytoprotect: -4%[10 µM]

Results for O=C1CC(SCc2nc3ccccc3[nH]2)C(=O)N1c1cccc(F)c1 (stereo not given) ?
HTT aggregate: 4µM*; NPSR antag: -7%[46.1 µM]; IMPase inh: 1; LMNA splice mod: 21%; IMPase Li inh: 37%[38.3 µM]; HTT cytoprotect: inconclusive

Screens: PubChem BioAssay, National Center for Advancing Translational Sciences (NCATS)
